Measured values reported in PubChem BioAssay AID977607 (Broad Institute, 2014).
About 460 (31%) of roughly 1,500 compounds were called active. About 1% were inconclusive and are not listed.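 The calls were made as follows: active = curve reaches 40% activation over neutral controls at an AC40 no higher than the top valid tested concentration; inconclusive = no clear call, values can overlap the other calls; inactive = signal moving opposite to the expected increase, and the rest.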 The list is a sample of the results. Measured potencies and affinities stand elsewhere.

Experiment: activators of glucose-dependent insulin secretion, dose response, cell-based, INS-1E, Gaussia luciferase, luminescence, cherry-pick, set 2 (AID 977607);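 also: 0% = median of the plate neutral control wells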
Conditions: INS-1E GLuc insulin secretion reporter, 2-3 h, active compounds read high; at 35 µM, 100% = signal doubled over neutral wells unless noted

Max activation, inactive:
CC(C)CN(C(=O)C1CCCCC1)C1CCS(=O)(=O)C1 (configuration not stated) -14.6% [at 3.8 µM, 100% = signal doubled over neutral wells]
CC1CCC(NC(=O)C2COc3ccccc3O2)CC1 (configuration not stated) -17.3% [at 0.135 µM, 100% = signal doubled over neutral wells]
O=C(O)C1Cc2c([nH]c3ccccc23)C(c2ccc3c(c2)OCO3)N1 (configuration not stated) 27.5% [at 0.015 µM, 100% = signal doubled over neutral wells]
CC(=O)N1CCN(c2nc(-c3cccs3)nc3ccccc23)CC1 40.4% [at 11 µM, 100% = signal doubled over neutral wells]
Cc1nn(-c2ccccc2)c2nc(C(F)F)cc(C(F)F)c12 13.6%
COc1ccc(-c2cnc(N)nc2-c2ccc(OC)cc2)cc1 20.9% [at 11 µM, 100% = signal doubled over neutral wells]
Cc1cccn2cc(CCNS(=O)(=O)c3cccs3)nc12 -22.2% [at 0.42 µM, 100% = signal doubled over neutral wells]
Cc1cc(OCC(O)CNC(C)c2ccccc2)ccc1C(C)C (configuration not stated) 327%
COc1ccccc1C(C)NS(=O)(=O)c1ccc(Cl)nc1 (configuration not stated) 15.6% [at 3.8 µM, 100% = signal doubled over neutral wells]
Cc1cn(CC(C)C)c(=O)n(-c2ccccc2)c1=O 12.2%
Cc1cccc2nc(-c3ccco3)c(Nc3ccccc3)n12 -25.5%
O=c1c(C(c2ccccc2)c2c(O)sc3ccccc3c2=O)c(O)sc2ccccc12 19.2%
COc1ccc(N2CC(C(=O)N3CCc4ccccc43)CC2=O)cc1 (configuration not stated) -12.5% [at 0.0016 µM, 100% = signal doubled over neutral wells]
COc1ccc(-c2[nH]c3ccccc3c2SCCN)cc1 -28.1%
CCCCc1[nH]c(=O)c(C#N)c2c1CCCC2 16.7%
Cc1c(OCC(=O)NCc2ccccn2)ccc2c3c(c(=O)oc12)CCCC3 27.3%
NNc1nc(-c2ccccc2)c2ccccc2n1 -19.6% [at 0.046 µM, 100% = signal doubled over neutral wells]
CCn1c(=O)[nH]c(=O)c2c(N)c(C(=O)c3cc(F)ccc3F)sc21 27.3%
COC(=O)N1CCCCC1c1cc(C(=O)NCc2ccc(Cl)c(Cl)c2)no1 (configuration not stated) -38.9%
CC(C)COc1ccc(Br)cc1CNC(C)(C)C -18.4% [at 11 µM, 100% = signal doubled over neutral wells]
COCCN1Cc2cccc(C(=O)NCc3ccccc3OC)c2C1=O -20% [at 0.0016 µM, 100% = signal doubled over neutral wells]
CSc1ccc(/C=N/N(C)S(=O)(=O)c2ccc(C)cc2)cc1 -22.1%
Cc1ccc(S(=O)(=O)/N=C2\CN(C)C(=O)N2C)cc1 -21.8% [at 3.8 µM, 100% = signal doubled over neutral wells]
CCCc1nc(-c2cc3cc(C)ccc3[nH]c2=O)no1 -13.2% [at 1.2 µM, 100% = signal doubled over neutral wells]
CCOC(=O)c1c(N)c(C#N)c2n1CCCC2 -17% [at 0.0016 µM, 100% = signal doubled over neutral wells]
O=C(O)c1c(NC(=O)N2CCOCC2)sc2c1CCCC2 -10.1% [at 0.0016 µM, 100% = signal doubled over neutral wells]
CCOc1ccc(C(=O)NCC(=O)OCCN2C(=O)c3ccccc3C2=O)cc1OCC -25.4% [at 0.135 µM, 100% = signal doubled over neutral wells]
O=S(=O)(NCC1CCCO1)c1ccc(Cl)nc1 (configuration not stated) -19.6% [at 3.8 µM, 100% = signal doubled over neutral wells]
Cc1noc(C)c1S(=O)(=O)NC(=O)C1(C)CCN1C(=O)C1(c2ccc(Cl)cc2)CCC1 (configuration not stated) -18.9% [at 0.135 µM, 100% = signal doubled over neutral wells]
CCCCNC(=O)C1(C)CCN1C(=O)c1cc2ccccc2s1 (configuration not stated) -22.6% [at 3.8 µM, 100% = signal doubled over neutral wells]
CC1(C(=O)N2CCCCC2)CCN1C(=O)C1(c2ccccc2)CC1 (configuration not stated) -16.5% [at 0.046 µM, 100% = signal doubled over neutral wells]
CCSc1ncnc2c(C#N)c3n(c12)CCCCC3 -11.2% [at 0.005 µM, 100% = signal doubled over neutral wells]
Cc1cc(=O)[nH]c2c1c(C)nn2C1CCCC1 -15.7% [at 1.2 µM, 100% = signal doubled over neutral wells]
CCCCOc1ccc(-c2nnn(CC(=O)c3c[nH]c4ccccc34)n2)cc1 -22.5%
CCN1CCN(c2ccc(S(=O)(=O)N3CCCCC3)cc2NC(=O)c2cc3ccccc3o2)CC1 -44.3%
Cc1cccc(C)c1NC(=O)C1c2ccccc2Oc2ccccc21 22.9%
CCCCOC(=O)c1cc(-c2ccc(/C=N/n3cnnc3)o2)ccc1Cl 9.8% [at 1.2 µM, 100% = signal doubled over neutral wells]
O=C(CNC(=O)c1ccco1)N/N=C/c1ccc(C(=O)O)cc1 52.9% [at 11 µM, 100% = signal doubled over neutral wells]
CC(=O)NC1C(=O)N(CCN2CCOCC2)c2ccc(Br)cc21 (configuration not stated) -15.1% [at 3.8 µM, 100% = signal doubled over neutral wells]
O=C(c1ccc2c(c1)OCO2)N1CCc2ccccc2C1 14.5%
O=C(CCN1CCOCC1)c1ccc(N2CCCCC2)cc1 -35% [at 3.8 µM, 100% = signal doubled over neutral wells]
CC(C)Oc1ccc(C(=O)CCN2CCOCC2)cc1 -16%
CC1(c2ccc(OC(F)F)cc2)NC(=O)N(CC(=O)Nc2cccc(S(N)(=O)=O)c2)C1=O (configuration not stated) -16.7%
C=CCN(CC=C)S(=O)(=O)c1ccc(C(=O)Nc2sc3c(c2C(N)=O)CCCCC3)cc1 -33.8% [at 3.8 µM, 100% = signal doubled over neutral wells]
C[C@H](O)[C@@H]1CN2CCc3ccc(-c4ccc5c(c4)OCO5)cc3[C@@H]2C[C@@H]1N(C)C(=O)c1cccc(Cl)c1 18.9% [at 0.42 µM, 100% = signal doubled over neutral wells]
CC(C(=O)N1CCC(C(N)=O)CC1)N(c1ccc(Oc2ccccc2)cc1)S(C)(=O)=O (configuration not stated) 28.2% [at 0.42 µM, 100% = signal doubled over neutral wells]
COc1ccc(CCNC(=O)CCc2ccccc2O)cc1OC -17.8% [at 0.005 µM, 100% = signal doubled over neutral wells]
COc1ccc(CCNC(=O)CCc2ccccc2)cc1OC -19.6% [at 0.42 µM, 100% = signal doubled over neutral wells]
CC(=O)NCCNC(=O)CNC(=O)c1ccc(Cl)cc1 -16.4% [at 0.0016 µM, 100% = signal doubled over neutral wells]
CCNc1nc(NC(C)CC)nc(ON=C(C)C)n1 (configuration not stated) 31.8%
COCCN(CCOC)Cc1cc(=O)oc2cc(C)c(C)cc12 -22.4% [at 0.046 µM, 100% = signal doubled over neutral wells]
COc1cccc2cc(-c3cc(=O)oc4cc(C)c(O)cc34)oc12 15.9% [at 3.8 µM, 100% = signal doubled over neutral wells]
O=C(NCCN1CCN(C(=O)c2ccccc2Cl)CC1)C(=O)NCc1ccccc1 23.3% [at 0.005 µM, 100% = signal doubled over neutral wells]
CC(O)c1nc2ccc(Cc3ccc4nc(C(C)O)[nH]c4c3)cc2[nH]1 (configuration not stated) -15% [at 0.0016 µM, 100% = signal doubled over neutral wells]
CCNc1nc(NC(C)C)nc(N(C)C#N)n1 18.9%
O=C(NN=C1CCCC1)c1cc(-c2ccccc2)n[nH]1 -11.9% [at 1.2 µM, 100% = signal doubled over neutral wells]
COc1ccc(/C=N/NC(=O)c2cc(-c3ccc4c(c3)OCO4)n[nH]2)cc1OC 26.5% [at 3.8 µM, 100% = signal doubled over neutral wells]
